What was measured:
Test in all cases: log2 ratio of Biotin-Ahx-Ub-VS probe labelling (fragment/DMSO); higher = less target engagement (more negative = stronger competition), active = hit call of the paper (q ≤ 0.05, log2 ratio ≤ -1)
Conditions in all cases: compound concentration: 200 uM; treatment time: 3 h
[1] = molecular target: T1, USP19 (UniProt O94966)
T1 sequence (whole entry): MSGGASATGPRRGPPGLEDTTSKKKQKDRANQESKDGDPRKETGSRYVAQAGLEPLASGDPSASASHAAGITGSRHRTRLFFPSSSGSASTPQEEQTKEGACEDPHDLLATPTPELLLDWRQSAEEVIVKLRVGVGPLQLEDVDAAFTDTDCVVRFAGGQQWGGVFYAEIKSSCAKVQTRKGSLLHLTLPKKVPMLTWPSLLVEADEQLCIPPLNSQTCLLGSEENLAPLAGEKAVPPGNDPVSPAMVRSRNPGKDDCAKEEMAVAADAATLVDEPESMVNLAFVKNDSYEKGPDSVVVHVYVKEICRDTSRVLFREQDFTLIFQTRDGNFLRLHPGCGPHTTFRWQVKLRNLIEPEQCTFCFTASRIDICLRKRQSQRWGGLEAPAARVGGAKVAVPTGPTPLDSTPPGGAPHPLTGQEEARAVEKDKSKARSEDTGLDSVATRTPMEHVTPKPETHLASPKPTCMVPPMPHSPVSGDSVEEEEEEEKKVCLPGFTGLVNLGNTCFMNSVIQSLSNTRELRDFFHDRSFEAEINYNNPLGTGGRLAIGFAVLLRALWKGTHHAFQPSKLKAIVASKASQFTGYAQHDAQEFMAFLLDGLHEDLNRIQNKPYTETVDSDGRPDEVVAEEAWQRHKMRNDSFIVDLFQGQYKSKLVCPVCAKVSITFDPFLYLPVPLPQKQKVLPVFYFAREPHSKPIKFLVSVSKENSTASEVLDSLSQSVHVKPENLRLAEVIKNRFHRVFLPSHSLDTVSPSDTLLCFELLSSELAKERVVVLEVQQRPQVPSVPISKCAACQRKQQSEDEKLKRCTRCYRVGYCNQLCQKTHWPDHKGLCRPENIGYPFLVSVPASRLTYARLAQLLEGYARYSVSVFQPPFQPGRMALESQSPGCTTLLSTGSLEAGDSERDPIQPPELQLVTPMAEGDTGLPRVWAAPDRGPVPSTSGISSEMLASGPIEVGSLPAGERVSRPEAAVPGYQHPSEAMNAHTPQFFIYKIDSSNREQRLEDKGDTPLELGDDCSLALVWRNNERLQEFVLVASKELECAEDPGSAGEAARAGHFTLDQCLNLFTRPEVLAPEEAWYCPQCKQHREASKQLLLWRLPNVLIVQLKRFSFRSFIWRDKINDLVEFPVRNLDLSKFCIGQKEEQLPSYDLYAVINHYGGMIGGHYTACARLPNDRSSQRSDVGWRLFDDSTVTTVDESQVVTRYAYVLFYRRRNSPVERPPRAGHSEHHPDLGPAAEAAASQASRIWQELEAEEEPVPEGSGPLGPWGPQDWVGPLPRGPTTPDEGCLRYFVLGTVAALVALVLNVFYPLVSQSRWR
In short: (§1)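 Each value is an average log2 ratio of fragment to vehicle, tested by unpaired t-test. The underlying Spectronaut label-free quantities were global-median-normalised, and only proteins with ≥2 unique peptides were included. Triplicate HEK293T lysate samples (495 µg) were exposed to fragment at 200 µM or vehicle for 3 h, then to Biotin-Ahx-Ub-VS at 0.5 µM final for 1 h, before NeutrAvidin enrichment of labelled DUBs, LysC and trypsin digestion, and diaPASEF LC-MS/MS.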

[2] = molecular target: T2, USP22 (UniProt Q9UPT9)
T2 sequence (whole entry): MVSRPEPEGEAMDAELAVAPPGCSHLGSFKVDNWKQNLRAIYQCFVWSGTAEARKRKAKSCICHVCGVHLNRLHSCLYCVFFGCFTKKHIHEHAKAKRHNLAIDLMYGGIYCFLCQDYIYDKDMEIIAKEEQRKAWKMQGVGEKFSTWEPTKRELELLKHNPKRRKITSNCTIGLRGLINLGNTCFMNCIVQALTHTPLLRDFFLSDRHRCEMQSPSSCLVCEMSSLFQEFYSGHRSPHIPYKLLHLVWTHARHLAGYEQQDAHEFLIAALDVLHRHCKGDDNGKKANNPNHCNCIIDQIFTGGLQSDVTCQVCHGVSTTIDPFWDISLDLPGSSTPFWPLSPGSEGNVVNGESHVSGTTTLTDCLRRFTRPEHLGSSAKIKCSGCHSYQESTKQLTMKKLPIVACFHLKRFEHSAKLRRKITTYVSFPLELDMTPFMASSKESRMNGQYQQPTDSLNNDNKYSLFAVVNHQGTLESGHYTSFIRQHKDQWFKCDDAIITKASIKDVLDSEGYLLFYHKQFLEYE
In short: as §1

[3] = molecular target: USP24 (UniProt Q9UPU5)
Chain of USP24 (Q9UPU5 whole entry): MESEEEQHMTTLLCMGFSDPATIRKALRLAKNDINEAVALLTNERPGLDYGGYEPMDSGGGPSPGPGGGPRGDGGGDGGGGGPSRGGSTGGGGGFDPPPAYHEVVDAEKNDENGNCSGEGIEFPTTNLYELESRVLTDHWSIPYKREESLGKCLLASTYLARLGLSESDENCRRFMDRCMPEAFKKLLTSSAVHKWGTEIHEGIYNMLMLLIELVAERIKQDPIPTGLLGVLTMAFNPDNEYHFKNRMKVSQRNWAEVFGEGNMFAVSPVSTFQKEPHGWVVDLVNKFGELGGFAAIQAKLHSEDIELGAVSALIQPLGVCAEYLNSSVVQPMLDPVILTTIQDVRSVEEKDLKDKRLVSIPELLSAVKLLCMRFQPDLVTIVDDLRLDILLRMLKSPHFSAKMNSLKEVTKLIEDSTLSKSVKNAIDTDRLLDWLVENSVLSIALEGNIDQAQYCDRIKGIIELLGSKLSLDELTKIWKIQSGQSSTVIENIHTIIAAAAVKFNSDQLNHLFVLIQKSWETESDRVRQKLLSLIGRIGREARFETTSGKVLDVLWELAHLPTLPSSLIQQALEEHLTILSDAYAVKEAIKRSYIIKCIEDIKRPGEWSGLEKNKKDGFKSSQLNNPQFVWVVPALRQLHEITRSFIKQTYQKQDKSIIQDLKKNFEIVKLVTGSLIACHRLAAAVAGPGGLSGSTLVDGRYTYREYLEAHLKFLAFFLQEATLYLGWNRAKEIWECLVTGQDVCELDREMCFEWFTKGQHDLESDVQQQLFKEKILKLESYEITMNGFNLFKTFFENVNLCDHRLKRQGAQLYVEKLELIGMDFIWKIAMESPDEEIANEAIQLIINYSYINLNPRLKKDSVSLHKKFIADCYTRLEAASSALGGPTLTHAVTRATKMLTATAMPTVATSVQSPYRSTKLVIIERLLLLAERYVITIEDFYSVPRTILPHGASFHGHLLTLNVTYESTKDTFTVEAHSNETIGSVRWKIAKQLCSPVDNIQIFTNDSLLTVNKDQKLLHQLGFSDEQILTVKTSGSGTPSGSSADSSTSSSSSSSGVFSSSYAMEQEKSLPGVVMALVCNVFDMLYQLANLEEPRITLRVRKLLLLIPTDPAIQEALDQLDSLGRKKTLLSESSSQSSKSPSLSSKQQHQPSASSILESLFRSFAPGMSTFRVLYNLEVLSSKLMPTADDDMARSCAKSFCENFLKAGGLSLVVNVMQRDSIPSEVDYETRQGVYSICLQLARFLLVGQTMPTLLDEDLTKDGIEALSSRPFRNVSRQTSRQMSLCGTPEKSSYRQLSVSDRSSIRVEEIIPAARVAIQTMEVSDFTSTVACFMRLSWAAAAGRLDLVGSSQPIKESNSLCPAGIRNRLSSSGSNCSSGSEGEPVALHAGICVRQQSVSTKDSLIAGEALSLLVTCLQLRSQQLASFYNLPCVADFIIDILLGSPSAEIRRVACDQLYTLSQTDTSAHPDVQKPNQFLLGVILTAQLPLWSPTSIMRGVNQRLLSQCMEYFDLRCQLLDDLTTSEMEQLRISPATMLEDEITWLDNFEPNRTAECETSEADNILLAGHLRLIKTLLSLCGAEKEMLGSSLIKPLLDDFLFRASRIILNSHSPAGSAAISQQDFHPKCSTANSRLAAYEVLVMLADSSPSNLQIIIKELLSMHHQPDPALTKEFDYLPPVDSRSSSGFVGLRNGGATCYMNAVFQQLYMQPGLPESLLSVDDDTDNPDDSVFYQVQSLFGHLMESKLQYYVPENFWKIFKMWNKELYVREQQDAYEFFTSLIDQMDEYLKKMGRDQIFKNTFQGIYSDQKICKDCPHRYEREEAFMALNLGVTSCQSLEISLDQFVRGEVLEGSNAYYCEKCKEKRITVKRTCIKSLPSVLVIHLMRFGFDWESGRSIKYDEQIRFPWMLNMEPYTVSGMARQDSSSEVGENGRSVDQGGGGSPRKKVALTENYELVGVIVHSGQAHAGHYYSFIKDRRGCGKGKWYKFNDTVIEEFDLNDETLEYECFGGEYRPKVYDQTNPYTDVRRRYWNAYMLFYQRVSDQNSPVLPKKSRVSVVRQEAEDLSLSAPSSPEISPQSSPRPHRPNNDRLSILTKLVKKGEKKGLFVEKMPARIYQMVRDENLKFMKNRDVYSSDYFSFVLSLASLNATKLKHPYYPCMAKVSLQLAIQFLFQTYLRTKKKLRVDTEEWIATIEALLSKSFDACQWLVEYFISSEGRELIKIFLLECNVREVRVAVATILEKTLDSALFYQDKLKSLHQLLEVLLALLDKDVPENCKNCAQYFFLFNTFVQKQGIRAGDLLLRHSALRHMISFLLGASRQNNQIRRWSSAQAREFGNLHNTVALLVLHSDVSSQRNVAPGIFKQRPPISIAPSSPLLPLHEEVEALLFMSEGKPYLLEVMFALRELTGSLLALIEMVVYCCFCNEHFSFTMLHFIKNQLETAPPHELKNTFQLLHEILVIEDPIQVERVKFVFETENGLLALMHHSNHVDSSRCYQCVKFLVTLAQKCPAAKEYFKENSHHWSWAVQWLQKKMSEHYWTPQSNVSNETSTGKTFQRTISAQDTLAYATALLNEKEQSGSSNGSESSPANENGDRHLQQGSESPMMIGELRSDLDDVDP
In short: as §1

[4] = molecular target: T3, USP25 (UniProt Q9UHP3)
T3 sequence (whole entry): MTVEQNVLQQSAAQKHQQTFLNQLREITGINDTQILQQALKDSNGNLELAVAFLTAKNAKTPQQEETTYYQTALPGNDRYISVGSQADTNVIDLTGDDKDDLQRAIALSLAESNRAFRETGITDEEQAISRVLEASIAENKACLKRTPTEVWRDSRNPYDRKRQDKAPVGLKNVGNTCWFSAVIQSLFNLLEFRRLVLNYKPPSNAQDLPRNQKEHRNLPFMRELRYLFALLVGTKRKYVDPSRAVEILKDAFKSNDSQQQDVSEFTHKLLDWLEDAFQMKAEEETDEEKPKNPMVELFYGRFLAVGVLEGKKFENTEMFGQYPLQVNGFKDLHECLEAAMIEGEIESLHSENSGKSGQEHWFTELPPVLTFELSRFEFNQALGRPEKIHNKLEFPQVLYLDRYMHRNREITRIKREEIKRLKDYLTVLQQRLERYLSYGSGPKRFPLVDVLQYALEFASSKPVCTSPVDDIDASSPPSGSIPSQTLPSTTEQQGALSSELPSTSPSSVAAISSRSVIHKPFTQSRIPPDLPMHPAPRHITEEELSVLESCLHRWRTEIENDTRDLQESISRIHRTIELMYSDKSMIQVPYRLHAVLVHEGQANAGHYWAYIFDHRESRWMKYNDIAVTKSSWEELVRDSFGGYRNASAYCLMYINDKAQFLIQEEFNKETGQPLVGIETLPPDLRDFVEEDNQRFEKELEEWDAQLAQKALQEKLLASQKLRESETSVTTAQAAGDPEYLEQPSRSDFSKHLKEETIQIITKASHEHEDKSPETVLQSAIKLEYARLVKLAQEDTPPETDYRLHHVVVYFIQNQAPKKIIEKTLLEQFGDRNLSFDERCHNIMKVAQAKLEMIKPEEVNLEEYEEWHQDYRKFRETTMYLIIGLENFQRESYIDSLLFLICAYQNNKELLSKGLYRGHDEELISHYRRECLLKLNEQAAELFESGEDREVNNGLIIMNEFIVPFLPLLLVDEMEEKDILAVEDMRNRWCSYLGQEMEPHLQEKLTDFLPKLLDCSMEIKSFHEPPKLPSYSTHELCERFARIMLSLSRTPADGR
In short: as §1

[5] = molecular target: T4, USP28 (UniProt Q96RU2)
T4 sequence (whole entry): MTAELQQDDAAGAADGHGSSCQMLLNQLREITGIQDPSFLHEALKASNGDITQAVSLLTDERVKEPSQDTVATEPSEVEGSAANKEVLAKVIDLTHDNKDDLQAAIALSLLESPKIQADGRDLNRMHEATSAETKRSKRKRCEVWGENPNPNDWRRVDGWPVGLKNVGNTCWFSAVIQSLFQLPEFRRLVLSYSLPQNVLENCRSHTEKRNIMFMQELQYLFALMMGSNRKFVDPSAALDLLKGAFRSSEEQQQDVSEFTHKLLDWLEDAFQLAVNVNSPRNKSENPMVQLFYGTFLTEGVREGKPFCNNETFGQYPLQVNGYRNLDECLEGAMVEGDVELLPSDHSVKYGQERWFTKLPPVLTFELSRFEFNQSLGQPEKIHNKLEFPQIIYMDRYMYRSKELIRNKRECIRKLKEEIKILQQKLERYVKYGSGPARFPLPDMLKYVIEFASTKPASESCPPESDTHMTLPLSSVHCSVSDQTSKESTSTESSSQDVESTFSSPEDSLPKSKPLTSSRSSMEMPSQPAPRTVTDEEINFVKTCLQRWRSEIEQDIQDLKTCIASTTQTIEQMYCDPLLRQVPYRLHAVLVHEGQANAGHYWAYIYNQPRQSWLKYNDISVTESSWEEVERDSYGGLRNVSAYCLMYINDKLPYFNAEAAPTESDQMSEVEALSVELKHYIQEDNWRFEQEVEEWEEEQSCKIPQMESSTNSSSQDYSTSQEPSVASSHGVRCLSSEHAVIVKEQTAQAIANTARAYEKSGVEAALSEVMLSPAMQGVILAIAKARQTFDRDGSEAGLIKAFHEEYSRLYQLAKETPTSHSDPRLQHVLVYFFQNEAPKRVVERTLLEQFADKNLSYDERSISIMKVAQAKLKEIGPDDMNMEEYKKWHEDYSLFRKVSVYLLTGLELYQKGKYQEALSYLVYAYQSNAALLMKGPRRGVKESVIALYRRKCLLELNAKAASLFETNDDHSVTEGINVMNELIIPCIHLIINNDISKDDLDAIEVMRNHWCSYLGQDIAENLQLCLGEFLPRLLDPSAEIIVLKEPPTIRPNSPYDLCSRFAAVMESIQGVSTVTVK
In short: as §1

Measured: log2 ratio of Biotin-Ahx-Ub-VS probe labelling

O=C(CCl)NCCc1ccc2c(c1)OCCO2
inactive: [1] -0.254 | [2] 0.0144 | [3] -0.665 | [4] -0.794 | [5] -0.745
